Among the data in PubChem BioAssay (NCI) are growth values, retold here.

Compounds without any hit were thinned out: in the full panel of roughly 83,000, 20% have a hit.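 Values shown are percent growth following 48 h exposure of cells in 96-well plates to a single concentration of compound; below 10 was considered active.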 Values without a mark were called inactive. The source made the active and inactive calls.

The test system of one assay is MDA-MB-231 breast. Kind of assay: NCI-60 one-dose screen, 48 h (100 = growth as untreated, 0 = no growth, -100 = all killed). As to conditions: 10 µM unless noted.
As for `C/C(=C\C(=N\N=C(N)N)c1ccc(Cl)cc1)c1ccc(Cl)cc1`, the growth was -73.1% (active). Consider `O=C(NO)c1ccc(NCc2csc3ccccc23)cc1`, for which the growth was 60.9%. Still for that read-out and setting: then `C#CC[C@@H]1C[C@]2(C)[C@H]3CC=C4[C@H]5CC(C)(C)CC[C@]5(C(=O)NCCCCN)CC[C@@]4(C)[C@]3(C)CC[C@H]2C(C)(C)[C@H]1OC(C)=O`, with -58.6% (active); and `Oc1ccc(Cl)cc1-c1cc(-c2ccccc2Cl)[nH]n1`, with 21.7%. On the same count and under the same terms, then `CC1C2CCC(C2)C1COCCOCCO` (stereo not given), with 113%; and `O=C1C(Cl)=C(N/N=c2/[nH][nH]/c(=N/NC3=C(Cl)C(=O)c4ccccc4C3=O)c3ccccc23)C(=O)c2ccccc21`, with 42.8%; and `COc1ccc(/C=c2\c(=O)n(-c3ccccc3)c3nn4c(n23)=NNC42CCCCC2)cc1`, with 87.3%. Still for that read-out and setting: then `CCNC(=S)N(Cc1ccccc1)Cc1ccccc1`, with 116%; and `N#CC1=C(N)Oc2nc[nH]c(=O)c2C1c1cccs1` (stereo not given), with 106%. In the case of `CCN(C(=O)Nc1cccc2ccccc12)c1ccccc1`, the growth was 105%. With `COc1ccc(-c2nc(-c3cc(OC)cc(OC)c3)[nH]c2-c2ccc(OC)cc2)cc1`, the growth was 58.7%.

In another assay the test system is RXF 393 renal. The description is as above. Conditions: 10 µM unless noted.
Regarding `CCOC(=O)c1ccc(N(CCC(=O)O)C(C)=O)cc1`, the growth was 106%. As for `Nc1c(C(=O)Nc2cccc(Cl)c2)sc2ncc(Br)cc12`, the growth is 86.4%. Still for that read-out and setting: then `CSC(=S)N/N=C(\C)c1ccccn1`, with 0.311% (active). On the same count and under the same terms, then `CC(=O)O[C@H]1[C@H](CC#CC#CC[C@@H]2C[C@]3(C)[C@H]4CC=C5[C@H]6[C@@H](C)[C@H](C)CC[C@]6(C(=O)NCCCCCCCCN)CC[C@@]5(C)[C@]4(C)CC[C@H]3C(C)(C)[C@H]2OC(C)=O)C[C@]2(C)[C@H]3CC=C4[C@H]5[C@@H](C)[C@H](C)CC[C@]5(C(=O)NCCCCCCCCN)CC[C@@]4(C)[C@]3(C)CC[C@H]2C1(C)C`, with 94.6%; and `CC(C)COC(=O)NC(C)(C)C`, with 113%; and `CCC(=O)NC(O)C(Cl)(Cl)C(C)Cl` (stereo not given), with 111%. The same measure, in the same setting: the value for `C#CCNC(=S)N/N=C(\C)c1ccccn1` was 6.73% (active). Turning to `COc1ccc(-c2nnc(SCC(=O)Nc3ccc(C(=O)/C=C/c4ccc(Cl)cc4)cc3)n2-c2ccccc2)cc1`, the growth was 106%. On the same count and under the same terms, then `CC1CCN(Cc2ccc(NC(=O)c3cc4ccc5cccnc5c4[nH]3)cc2)CC1`, with -3.5% (active); and `CC(C)N1CCN(c2ccncc2S(=O)(=O)N2CCN(C)CC2)CC1`, with 107%. Consider `O=C(/C=C/c1ccccc1)n1c(-c2ccccc2)nc2ccccc21`, for which the growth is 102%. The same measure, in the same setting: the value for `COC1CC(N)C2OC(c3ccccc3)OCC2O1` (stereo not given) was 115%; that for `COc1cccc(NC(=O)[C@H](C(C)C)n2c(=O)[nH]c3ccccc3c2=O)c1` was 109%. On the same count and under the same terms, the value for `COc1ccc(-c2cnc3ccnn3c2-c2cc(OC)c(OC)c(OC)c2)cc1` was 1.8% (active); that for `COc1cc2cc(C(=O)Nc3ccccc3)c(N)nc2cc1OC` was -14.7% (active).

For `O=C(C=P(c1ccccc1)(c1ccccc1)c1ccccc1)CCl`, the growth is -71.1% (active).

With `CCCCCCCCCCCCCCCCS(=O)(=O)Nc1cc(C(=O)NN)cc(C(=O)NN)c1`, the growth is 94.3%. Same read-out and setting: then `COS(=O)(=O)CCN(CCOS(C)(=O)=O)S(C)(=O)=O`, with 105%; and `CCn1c(CN2CCN(Cc3ccccc3)CC2)nc2cc(NC(=O)c3cccs3)ccc21`, with -92.4% (active); and `CC(=O)c1ccc(-n2c(-c3cc(-c4ccsc4)n[nH]3)n[nH]c2=S)cc1`, with 106%. Still for that read-out and setting: the value for `CCN(CC)Cc1cc(Nc2ccnc3cc(Cl)ccc23)cc(-c2ccc(Cl)cc2)c1O` was 46.4%. Regarding `O=C(NCC(c1ccsc1)N1CCCCCC1)c1ccc(C(F)(F)F)cc1` (stereo not given), the growth was 85.7%. Still for that read-out and setting: the value for `COc1cc(NC(C)CCCN)c2ncccc2c1Oc1ccc(Cl)cc1` (stereo not given) was 79.5%; that for `O=C(c1ccccc1)N(CCCCl)C(=O)N(CCCCl)C(=O)c1ccccc1` was 111%; that for `COc1ccc(C2=CC(c3ccc(OC)cc3Br)N3C=CSC3=N2)cc1` (stereo not given) was 84.6%. Still for that read-out and setting: the value for `CC(=O)c1nn(-c2ccccc2)/c(=N\N=C\c2coc3ccc(F)cc3c2=O)s1` was 116%; that for `O=C(c1ccc(C(F)(F)F)c(Cl)c1)N(Cc1ccc(Cl)cc1)c1ccc(-c2cc(C(F)(F)F)[nH]n2)c(O)c1` was -9.88% (active); that for `C/C(=N\OC(=O)Nc1cccc(Cl)c1)c1ccccc1` was 87.5%.

On to `C/C(=C\C(=N\N=C(N)N)c1ccc(Cl)cc1)c1ccc(Cl)cc1`, for which the growth is -95.8% (active). Still for that read-out and setting: then `O=C(NO)c1ccc(NCc2csc3ccccc23)cc1`, with 71.2%. On the same count and under the same terms, the value for `C#CC[C@@H]1C[C@]2(C)[C@H]3CC=C4[C@H]5CC(C)(C)CC[C@]5(C(=O)NCCCCN)CC[C@@]4(C)[C@]3(C)CC[C@H]2C(C)(C)[C@H]1OC(C)=O` was -43.3% (active). The same measure, in the same setting: the value for `Oc1ccc(Cl)cc1-c1cc(-c2ccccc2Cl)[nH]n1` was 84.2%. For the molecule `CC1C2CCC(C2)C1COCCOCCO` (stereo not given), the growth was 116%. On the same count and under the same terms, the value for `O=C1C(Cl)=C(N/N=c2/[nH][nH]/c(=N/NC3=C(Cl)C(=O)c4ccccc4C3=O)c3ccccc23)C(=O)c2ccccc21` was 73.7%; that for `COc1ccc(/C=c2\c(=O)n(-c3ccccc3)c3nn4c(n23)=NNC42CCCCC2)cc1` was 110%. Regarding `CCNC(=S)N(Cc1ccccc1)Cc1ccccc1`, the growth is 126%.

`N#CC1=C(N)Oc2nc[nH]c(=O)c2C1c1cccs1` (stereo not given): the growth is 97.8%. Same read-out and setting: the value for `CCN(C(=O)Nc1cccc2ccccc12)c1ccccc1` was 120%; that for `COc1ccc(-c2nc(-c3cc(OC)cc(OC)c3)[nH]c2-c2ccc(OC)cc2)cc1` was 54.5%.
